This passage reports z-score and composite z-score results from PubChem BioAssay.

The source made the active and inactive calls.

Test [1] is described as follows: optical density shifts of acrAB sulA E. coli – strain DRC41, OD650, 48 h, E. coli filamentation inducer project, primary screen (AID 1152).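 Further: E. coli MC1000 strain DRC41 lacking acrAB efflux pump and sulA.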 The conditions noted are these: higher = more signal, called active from +8 up or from −8 down.
Test [2] is described as follows: probe aLefty1 binding on compound microarray – biochemical, small-molecule microarray, 635/667 nm fluorescence, primary screen (AID 1153).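 Further: score merges spot fluorescence with signal-to-noise ratio from the scanned slide images.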 As to conditions: higher = more signal.
A short description of test [3]: plasmodial surface anion channel blockers, osmotic lysis – cell-based, P. falciparum Indochina, OD700, 1 h, primary screen (AID 1154). As to conditions: P. falciparum Indochina infected RBC osmotic lysis, higher = more signal, called active from +8 up or from −8 down.
Test [4] in a line: plasmodial surface anion channel blockers, osmotic lysis – cell-based, P. falciparum Indochina, OD700, 2 h, primary screen (AID 1155).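 Further: lysis reports solute entry through the parasite surface anion channel PSAC.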 The conditions noted are these: P. falciparum Indochina infected erythrocytes, higher = more signal, called active from +8 up or from −8 down.
Test [5] in a line: changes in parasitized red cell lysis, either direction – P. falciparum Indochina, OD700, 3 h, PSAC antagonist project, primary screen (AID 1156). As to conditions: P. falciparum-infected erythrocytes, osmotic lysis, higher = more signal, called active from +8 up or from −8 down.
Test [6] can be described thus: plasmodial surface anion channel blockers, osmotic lysis – cell-based, P. falciparum Indochina, OD700, 18 h, primary screen (AID 1157). As to conditions: P. falciparum Indochina infected erythrocytes, osmotic lysis OD700, 18 h; higher = more signal, called active from +8 up or from −8 down.
A short description of test [7]: S6 kinase pathway phospho-S6 level changes – cell-based, A549, cytoblot, luminescence, serum-stimulated, primary screen (AID 1158).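 Further: serum-stimulated A549 lung adenocarcinoma cells; signal is phosphorylated S6 detected by cytoblot immunostaining with HRP secondary.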 The conditions noted are these: 5 h, higher = more signal.
Test [8] has as its target NADPH oxidase 2 (Homo sapiens) (UniProt P04839). In words: compounds shifting NOX2 Amplex Red fluorescence – cell-based, HEK293-NOX2, PMA-stimulated, NOX inhibitor project, primary screen (AID 1159). Further: test concentration not given here. As to conditions: 45 min, higher = more signal, called active from +8 up or from −8 down.
In test [9] the target is NADPH oxidase 4 (Homo sapiens) (UniProt Q9NPH5). In words: compounds shifting NOX4 Amplex Red fluorescence – cell-based, HEK293-NOX4, tetracycline-induced, NOX inhibitor project, primary screen (AID 1160). As to conditions: HEK293-NOX4, Amplex Red H2O2 fluorescence, 45 min; higher = more signal, called active from +8 up or from −8 down.
Sequence of NADPH oxidase 4 (Homo sapiens) (Q9NPH5 whole entry, looked up): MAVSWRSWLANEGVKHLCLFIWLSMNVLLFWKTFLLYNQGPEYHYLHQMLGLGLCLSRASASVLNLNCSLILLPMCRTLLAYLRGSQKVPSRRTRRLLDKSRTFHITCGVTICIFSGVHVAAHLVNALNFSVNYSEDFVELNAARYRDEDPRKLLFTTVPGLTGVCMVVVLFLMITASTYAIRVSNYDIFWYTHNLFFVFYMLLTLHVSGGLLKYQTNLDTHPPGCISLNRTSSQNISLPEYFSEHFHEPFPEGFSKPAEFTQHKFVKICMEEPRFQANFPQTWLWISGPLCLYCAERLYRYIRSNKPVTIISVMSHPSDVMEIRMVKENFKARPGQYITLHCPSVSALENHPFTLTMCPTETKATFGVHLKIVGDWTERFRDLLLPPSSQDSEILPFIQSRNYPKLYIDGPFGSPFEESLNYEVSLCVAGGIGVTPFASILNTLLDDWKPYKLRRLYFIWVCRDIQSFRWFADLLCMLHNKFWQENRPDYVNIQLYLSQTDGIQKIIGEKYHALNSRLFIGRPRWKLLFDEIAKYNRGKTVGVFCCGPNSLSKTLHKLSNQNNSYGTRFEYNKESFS
In test [10] the target is NADPH oxidase 5 (Homo sapiens) (UniProt Q96PH1). Kind of test: compounds shifting NOX5 Amplex Red fluorescence – cell-based, HEK293-NOX5, NOX inhibitor project, primary screen (AID 1161). As to conditions: HEK293-NOX5, ionomycin, 45 min, higher = more signal.
Sequence of NADPH oxidase 5 (Homo sapiens) (Q96PH1 whole entry, looked up): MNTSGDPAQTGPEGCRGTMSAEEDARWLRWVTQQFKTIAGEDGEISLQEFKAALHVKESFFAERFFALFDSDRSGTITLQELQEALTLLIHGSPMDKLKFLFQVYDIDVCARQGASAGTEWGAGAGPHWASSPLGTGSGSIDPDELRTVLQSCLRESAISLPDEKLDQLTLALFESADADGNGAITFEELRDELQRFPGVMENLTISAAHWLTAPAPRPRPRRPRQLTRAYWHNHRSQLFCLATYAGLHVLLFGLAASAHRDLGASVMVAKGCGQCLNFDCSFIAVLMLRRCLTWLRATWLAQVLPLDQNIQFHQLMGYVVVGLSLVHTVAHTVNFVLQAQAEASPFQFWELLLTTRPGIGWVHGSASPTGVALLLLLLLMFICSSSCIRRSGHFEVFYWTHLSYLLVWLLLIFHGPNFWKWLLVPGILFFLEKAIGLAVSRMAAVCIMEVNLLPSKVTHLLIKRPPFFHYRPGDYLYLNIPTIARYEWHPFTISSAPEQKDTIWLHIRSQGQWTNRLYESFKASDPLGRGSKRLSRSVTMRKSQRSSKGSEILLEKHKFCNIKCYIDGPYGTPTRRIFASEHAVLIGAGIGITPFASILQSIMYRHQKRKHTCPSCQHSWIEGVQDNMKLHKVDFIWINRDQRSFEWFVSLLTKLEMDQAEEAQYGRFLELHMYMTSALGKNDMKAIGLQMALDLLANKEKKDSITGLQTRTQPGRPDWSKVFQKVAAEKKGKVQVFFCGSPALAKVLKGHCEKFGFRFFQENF
Test [11] in a line: compound effects on lung adenocarcinoma cell viability – A549, calcein-AM fluorescence, 48 h, basal, profiling panel (AID 1162). Further: test concentration not given here. As to conditions: higher = more signal.
The nature of test [12]: compound effects on differentiated 3T3-L1 adipocyte viability – cell-based, 3T3-L1 adipocytes, calcein-AM fluorescence, 48 h, basal, profiling panel (AID 1163). Further: test concentration not given here. As to conditions: 3T3-L1 adipocytes viability, higher = more signal.
Test [13] can be described thus: compound effects on hepatocellular carcinoma cell viability – HepG2, calcein-AM fluorescence, 48 h, basal, profiling panel (AID 1164). Further: test concentration not given here. As to conditions: higher = more signal.
Test [14] can be described thus: compound effects on multiple myeloma cell viability – MM1S, calcein-AM fluorescence, 48 h, basal, profiling panel (AID 1165). Further: test concentration not given here. The conditions noted are these: higher = more signal.
Test [15] can be described thus: calcein-AM signal in unstimulated myeloma cells – cell-based, calcein-AM fluorescence, 48 h, PK04 Diversity Set, profiling panel (AID 1166).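 Further: cells grown under basal conditions without added stimulus; test concentration not given here.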 The conditions noted are these: RPMI8226 myeloma viability, higher = more signal.
Test [16] is described as follows: JC-1 mitochondrial signal, unstimulated HepG2 cells – cell-based, JC-1 fluorescence, 24 h, 100 nL compound, profiling panel (AID 1167). Further: test concentration not given here. As to conditions: HepG2 mitochondrial potential, higher = more signal.
Test [17] is described as follows: JC-1 mitochondrial signal, unstimulated adipocytes – cell-based, JC-1 fluorescence, 3T3-L1 adipocytes, 24 h, 100 nL compound, profiling panel (AID 1168). Further: test concentration not given here. As to conditions: JC-1 mitochondrial fluorescence, higher = more signal, called active from +8 up or from −8 down.
Test [18] in a line: JC-1 mitochondrial signal, unstimulated myeloma cells – cell-based, JC-1 fluorescence, RPMI8226, 24 h, 100 nL compound, profiling panel (AID 1169). Further: test concentration not given here. As to conditions: JC-1 mitochondrial potential fluorescence, higher = more signal.
A short description of test [19]: JC-1 mitochondrial signal, unstimulated MM1S myeloma – cell-based, JC-1 fluorescence, 24 h, 100 nL compound, profiling panel (AID 1170). Further: test concentration not given here. As to conditions: MM1S mitochondrial potential, higher = more signal.
A short description of test [20]: resazurin metabolic signal in A549 cells – cell-based, resazurin fluorescence, 24 h, PK04 Diversity Set, profiling panel (AID 1171). Further: test concentration not given here. The conditions noted are these: A549 viability, higher = more signal, called active from +8 up or from −8 down. A general note: Alamar Blue is a resazurin reagent that responds to reducing activity.

Sequence of NADPH oxidase 2 (Homo sapiens) (P04839 whole entry, looked up): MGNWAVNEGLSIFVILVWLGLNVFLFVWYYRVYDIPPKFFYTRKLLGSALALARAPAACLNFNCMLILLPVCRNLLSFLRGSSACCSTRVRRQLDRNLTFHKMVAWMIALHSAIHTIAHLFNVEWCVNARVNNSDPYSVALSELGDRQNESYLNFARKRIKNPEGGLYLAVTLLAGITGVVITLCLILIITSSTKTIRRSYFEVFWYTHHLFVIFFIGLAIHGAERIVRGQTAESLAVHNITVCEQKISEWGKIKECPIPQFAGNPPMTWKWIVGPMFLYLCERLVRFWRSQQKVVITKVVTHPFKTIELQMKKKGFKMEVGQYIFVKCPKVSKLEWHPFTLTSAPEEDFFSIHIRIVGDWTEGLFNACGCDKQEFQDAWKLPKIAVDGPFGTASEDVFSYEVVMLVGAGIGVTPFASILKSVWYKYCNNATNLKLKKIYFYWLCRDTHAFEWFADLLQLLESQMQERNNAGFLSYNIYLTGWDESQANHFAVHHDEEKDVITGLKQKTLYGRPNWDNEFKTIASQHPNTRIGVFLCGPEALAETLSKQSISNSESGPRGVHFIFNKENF

`CCOC(=O)[C@H](Cc1ccccc1)NC(=O)CCC1CC(OC(=O)NCCc2ccc(F)cc2)CC2(CCCC(COC(=O)NCCOC)O2)O1` (stereo not given in full): the z-score in [1] was 0.602 (inactive); in test [3] it was 19.4 (active); in test [4], 4.99 (inactive); in test [5], 0.486 (inactive); in test [6] it was 0.737 (inactive); in test [7], 0.011. Further, the z-score in test [8] is 0.188 (inactive); in [9], 0.251 (inactive); in test [10], 0.0245; in [11], -0.153; in test [12], -0.41; in [13], -0.981. The z-score was -3.38 in [14]; -1.7 in test [15]; 0.0204 in [16]; 0.872 (inactive) in test [17]; -0.326 in test [18]; -1.48 in [19]. Further, in [20], the z-score was 0.042 (inactive). Moreover, the composite z-score in test [2] is -0.0468.

Take `O=C(NN=C1C[C@@H](O)[C@@H](O)[C@@H]2[C@@H]3C(=O)N(C[C@@H]4CCCO4)C(=O)[C@@H]3CC[C@@H]12)OCc1ccccc1`: the z-score in test [1] is 0.828 (inactive); in test [3] it was 0.423 (inactive); in [4] it was -1.35 (inactive); in test [5] it was 0.449 (inactive); in [6] it was -1.97 (inactive); in test [7], 2.18. Further, the z-score is -0.532 (inactive) in [8]; 0.554 (inactive) in test [9]; 0.8 in [10]; 0.468 in test [11]; 0.211 in test [12]; -0.293 in test [13]. Further, the z-score is -0.745 in [14]; 0.215 in test [15]; 0.795 in test [16]; 0.131 (inactive) in test [17]; 0.103 in test [18]; -0.989 in test [19]. Further, the z-score in [20] is -0.451 (inactive). Further, the composite z-score in [2] is -0.24.

Consider `C=CC[C@@H]1C=C[C@H](ON=C[C@@H](C)[C@H](OCc2ccccc2)C(C)C)[C@@H](CO)O1`, for which the z-score is -0.144 (inactive) in test [1]; 1.64 (inactive) in test [3]; 0.0178 (inactive) in test [4]; -0.667 (inactive) in [5]; 0.197 (inactive) in test [6]; -0.544 in [7]. The z-score was -0.55 (inactive) in [8]; -0.301 (inactive) in test [9]; -1.48 in test [10]; -0.475 in [11]; -0.162 in test [12]; -0.746 in test [13]. Further, the z-score was -1.55 in test [14]; -0.958 in [15]; -1.94 in test [16]; -0.87 (inactive) in test [17]; -0.419 in test [18]; -0.874 in test [19]. In test [20], the z-score is 0.0506 (inactive). In test [2], this molecule returned a composite z-score of -0.193.

In the case of `CCC1=NOC(CCC2CC(OC(=O)NCc3cccc4c3OCO4)CC3(CCCC(COC(=O)NCCc4ccccc4OC)O3)O2)C1` (stereo not given), the z-score is 0.572 (inactive) in [1]; 15.9 (active) in [3]; 2.99 (inactive) in test [4]; -0.501 (inactive) in test [5]; 0.568 (inactive) in test [6]; 0.0314 in test [7]. The z-score in [8] was 0.642 (inactive); in [9], -0.115 (inactive); in test [10] it was 0.0819; in test [11], -1.02; in test [12], 0.405; in test [13] it was -2.26. The z-score in test [14] was -3.6; in test [15] it was -3.84; in [16], 0.559; in test [17] it was -0.197 (inactive); in test [18] it was -0.77; in test [19], -2.17. Moreover, the z-score in [20] was 0.492 (inactive). The molecule further registered a composite z-score in test [2] of -0.0573.

Turning to `COC(=O)[C@H](C)NC(=O)CCC1CC(OC(=O)NCc2ccc3c(c2)OCO3)CC2(CCCC(COC(=O)NCCc3ccccc3OC)O2)O1` (stereo not given in full), the z-score in test [1] is -0.0563 (inactive); in test [3], 20.9 (active); in test [4], 5.56 (inactive); in test [5] it was -0.257 (inactive); in test [6], 0.566 (inactive); in [7], 1.15. Further, the z-score in [8] is 0.221 (inactive); in test [9], 0.301 (inactive); in test [10] it was 0.339; in [11] it was -0.949; in test [12] it was -0.976; in test [13] it was -2.36. Further, the z-score in test [14] is -3.53; in test [15], -1.56; in [16], -1.34; in [17] it was 0.354 (inactive); in test [18], -0.241; in test [19] it was -0.735. The z-score in test [20] is 0.389 (inactive). This molecule returned a composite z-score in [2] of -0.162.
